Screening results from PubChem.
BoNT F protease – inhibitors of Botulinum neurotoxin F light chain protease | AID 588497 | Multiplex microsphere protease cleavage assay, flow cytometry | hit rate 0.22% among 360,000 | inhibition, % at 10 µM; in the data active = inhibition above about 35%, passing the limit was not always enough; inconclusive = no clear call, values can overlap the other calls; note: plate controls were buffer without enzyme for full effect and enzyme alone for no effect
Bead autofluor – flagged as autofluorescent in microsphere protease counterscreen. compound autofluorescence counterscreen, microsphere flow cytometry; hits give high values. fluorescence intensity (test concentration not listed). hit rate 3.1% among 360,000. AID 624483; in the data active = fluorescence intensity above about 16000; inconclusive = no clear call, values can overlap the other calls
Anthrax LF prot – blocks Bacillus anthracis lethal factor protease | P15917 | multiplex microsphere protease cleavage assay, LF | hit rate 0.12% among 360,000 | inhibition, % at 10 µM; note: plate controls were buffer without enzyme for full effect and enzyme alone for no effect
Target sequence (P15917 whole entry, looked up): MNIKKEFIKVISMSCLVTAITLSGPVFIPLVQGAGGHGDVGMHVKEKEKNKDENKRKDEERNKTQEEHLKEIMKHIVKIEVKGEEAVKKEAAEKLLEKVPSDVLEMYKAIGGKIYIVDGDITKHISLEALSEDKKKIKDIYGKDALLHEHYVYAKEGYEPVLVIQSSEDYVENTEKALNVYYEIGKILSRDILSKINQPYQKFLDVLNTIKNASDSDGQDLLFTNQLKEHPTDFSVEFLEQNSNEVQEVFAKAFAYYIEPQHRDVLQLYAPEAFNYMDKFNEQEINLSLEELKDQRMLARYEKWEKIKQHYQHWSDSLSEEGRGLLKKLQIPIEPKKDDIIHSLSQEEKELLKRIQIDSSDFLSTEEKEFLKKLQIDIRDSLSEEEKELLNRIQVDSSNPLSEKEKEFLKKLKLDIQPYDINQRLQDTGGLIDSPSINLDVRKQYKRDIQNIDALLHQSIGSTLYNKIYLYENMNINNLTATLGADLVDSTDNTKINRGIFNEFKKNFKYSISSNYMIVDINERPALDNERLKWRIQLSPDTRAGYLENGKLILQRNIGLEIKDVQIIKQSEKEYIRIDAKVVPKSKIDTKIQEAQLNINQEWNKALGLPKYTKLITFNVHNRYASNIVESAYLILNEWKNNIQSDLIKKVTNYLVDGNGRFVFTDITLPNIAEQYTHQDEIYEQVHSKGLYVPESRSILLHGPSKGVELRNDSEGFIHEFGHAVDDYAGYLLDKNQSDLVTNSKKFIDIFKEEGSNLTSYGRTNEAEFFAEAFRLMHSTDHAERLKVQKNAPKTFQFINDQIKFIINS
BoNT-A LC inh2 – blocks Botulinum neurotoxin A light chain protease; multiplex microsphere protease substrate cleavage, flow cytometry; inhibition, % at 10 µM; hit rate 0.17% among 360,000; AID 588499; note: plate controls were buffer without enzyme for full effect and enzyme alone for no effect
Numbers without * were called inactive; ? = inconclusive. Hits are enriched below; roughly 3.5% of the tested compounds scored in any of these assays. Cut-off read from the data, not from the text of the source, unless noted: active = inhibition above about 30%; inconclusive = no clear call, values can overlap the other calls; inactive = below that.

SMILES	BoNT F protease	Bead autofluor	Anthrax LF prot	BoNT-A LC inh2
CC(NC(=O)Nc1ccc(Cl)cc1)C1CCCO1 (stereo not given)	-2.9	2068	0.1	0.1
Nc1nc(SCc2cccnc2)c2ncn(C3OC(CO)C(O)C3O)c2n1 (stereo not given)	-7.5	3928	1.5	-0.1
Cc1ccc(/C=c2/sc3nnc(-c4ccccc4Cl)n3c2=O)o1	-2.5	16190*	-3.4	0.0
O=C(CSc1ccc2ccccc2n1)N1CCC(c2noc3ccc(F)cc23)CC1	-9.9	22244*	0.4	-8.0
Cc1cccc(C)c1NC(=O)Cn1c(=O)n(CCCC(=O)NCc2ccco2)c(=O)c2sccc21	-7.4	22217*	0.0	-6.5
O=C(CSc1nnc(-c2c[nH]c3ccccc23)n1C1CC1)NC1CCS(=O)(=O)C1 (stereo not given)	0.2	3512	-3.8	0.4
CN(C)C(=O)COC(=O)c1cc(Cl)cc(Cl)c1N	-7.6	7240	-20.2	1.8
Nc1nnc(SCc2ccc(Cl)cc2)s1	-5.6	3251	-8.2	-0.2
O=C(NCc1ccncc1)C1CCN(S(=O)(=O)c2ccc(Cl)c(C(F)(F)F)c2)CC1	1.9	?	-1.3	-1.6
C[C@H]1CN(S(=O)C(C)(C)C)[C@H](CCO)/C1=C\c1ccccc1 (stereo not given in full)	-0.8	3125	-4.4	-0.4
Cc1cc(C)c(/C=C(\C#N)S(=O)(=O)c2ccccc2)[nH]1	-4.8	6403	-9.3	0.3
COC(=O)c1ccccc1NC(=O)Nc1cc(C)ccn1	0.4	2026	-1.3	-0.2
CCc1nc(OCc2ccccc2)c2sc3nc4c(cc3c2n1)COC(C)(C)C4	7.8	21172*	-8.3	?
Cc1cccc(NS(=O)(=O)Cc2ccccc2)n1	?	4718	-5.6	0.2
COc1cccc(/C=N/NC(=O)c2csc(-n3nc(C)cc3C(F)(F)F)n2)c1	5.3	7607	8.5	3.7
C[C@H](NS(=O)(=O)c1ccccc1F)C(=O)OCC(=O)Nc1ccc2c(c1)OCCO2	-6.7	4325	-0.3	-0.2
Cc1cccc(CN(CC(=O)N/N=C/c2ccco2)S(=O)(=O)c2ccc(Cl)cc2)c1	2.6	6024	2.8	-0.1
Cc1cc(C)c2nc(-c3ccccn3)cc(C(=O)Nc3ccc(S(=O)(=O)Nc4cc(C)on4)cc3)c2c1	-2.0	16205*	-7.0	?
COc1cccc(C(=O)NC2CCSC2=O)c1 (stereo not given)	-1.2	19865*	-1.5	0.9
C=CCSc1n[nH]c(-c2ccc(OCCC)cc2)n1	0.7	10793	-3.5	0.2
COc1cccc(NC(=O)CN(C)S(=O)(=O)/C=C/c2ccccc2)c1	5.8	3586	-0.5	0.0
Cc1oc(C2CC2)cc1C(=O)O	-0.6	19572*	-1.7	0.8
COc1ccc(C2=Nn3c(nnc3-c3ccccn3)SC2)cc1OC	-1.0	22882*	-0.9	?
O=C(c1cccc(S(=O)(=O)N2CCCC2)c1)N1CCN(c2ccccc2)CC1	-2.2	21121*	-0.8	-1.5
COc1ccc(CC(=O)NC(C)c2nnc(SCCOc3ccc(OC)cc3)n2C)cc1 (stereo not given)	1.5	16217*	4.0	0.2
SMILES	BoNT F protease	Bead autofluor	Anthrax LF prot	BoNT-A LC inh2
CC(C)Oc1cccc(-c2cc(C(=O)N3CCN(c4ncccn4)CC3)c3ccccc3n2)c1	-3.4	23367*	-3.2	?
COc1cccc(OC)c1OCCCSc1nc(C)cc(=O)[nH]1	4.2	22471*	-0.7	2.6
Cc1ccc(NC2(C(F)(F)F)N=C(c3ccccc3)NC2=O)nc1 (stereo not given)	-12.8	3055	-0.9	-1.1
CC(C)=CC(=O)OCc1cc([N+](=O)[O-])cc2c1OCOC2	4.2	4486	-6.5	-0.4
COc1ccc(C(=O)NNC(=O)CSc2nnc(COc3ccccc3)n2C)cc1	-1.7	16210*	-6.6	0.3
CCCCn1nnnc1NCc1ccc(C)cc1	-36.6	4277	-4.7	1.0
Cc1ccnc(Sc2ccc([N+](=O)[O-])cc2[N+](=O)[O-])n1	0.2	21298*	-0.6	-1.4
O=C(c1cccs1)N(CC1CCCO1)c1nc(-c2ccccc2)cs1 (stereo not given)	-2.5	23325*	-0.2	-0.6
CCn1c(N)c(C(=O)N2CCOCC2)sc1=S	-16.1	2855	-6.5	-1.2
Cc1ccc(S(=O)(=O)NCc2ccc(N3CCN(C(=O)OC(C)(C)C)CC3)cc2)cc1	3.2	6092	-0.5	-1.6
CCn1c(COc2ccc(Cl)c(C)c2)nnc1SCC(=O)N1CCCC1	-2.5	20792*	-1.3	?
O=C1c2ccccc2C(=O)N1CCc1nc(-c2ccc(Cl)cc2)no1	1.5	21023*	-34.8	2.1
CCN(CC)c1ccc(C=Nc2cc(C)cc(C)c2)c(O)c1	13.2	3216	23.8	50.2*
Cc1ccc2nc(SCC(=O)Nc3nnc(SCC(N)=O)s3)[nH]c2c1	-0.8	20623*	-1.6	-0.2
Fc1cccc(Cl)c1CNc1ccc(N2CCCC2)cc1	-34.7	2305	-9.2	-0.6
COc1ccccc1NC(=O)C(C)OC(=O)CCC1CCCCC1 (stereo not given)	-3.2	5706	-3.9	0.6
Nc1nc(NCc2ccccc2)nc(Nc2cccc(F)c2)c1[N+](=O)[O-]	-0.3	22824*	-2.3	1.1
Cc1[nH]c(=O)[nH]c(=O)c1S(=O)(=O)NCC12CC3CC(CC(C3)C1)C2	-3.0	21375*	0.3	?
CCN(CC)S(=O)(=O)c1cccc(C(=O)Nc2cc(C)cc(C)c2)c1	16.8	3498	0.5	1.2
Cc1ccc(S(=O)(=O)CC(C)N2CCOCC2)c(S(=O)(=O)CC(C)N2CCOCC2)c1 (stereo not given)	-3.1	23181*	1.6	-0.2
Cc1ccc(-c2cc(C)nc3nc(N)nn23)cc1	2.6	16426*	0.8	0.0
COc1ccc(-c2noc(-c3cccs3)n2)cc1OC	1.2	5912	-1.2	-0.4
COc1ccccc1NC(=O)C1=C(C)Nc2nnnn2C1c1cc(Br)ccc1OC (stereo not given)	-4.7	23731*	-1.6	-3.9
Cc1cc(C)n2nc(C(=O)NCc3ccccc3)cc2n1	-5.7	8310	-1.2	-1.7
CC(C)(C)c1csc(NC(=O)CSc2nc3ccccc3c(=O)[nH]2)n1	4.1	19081*	-1.2	?
SMILES	BoNT F protease	Bead autofluor	Anthrax LF prot	BoNT-A LC inh2
N#CC1(NC(=O)CSc2nnc(Nc3ccccc3F)s2)CCCC1	0.9	4107	-0.1	0.2
Cc1ccc(C(=O)O/N=C/c2c(C(F)(F)F)nn(C)c2Sc2ccc(Cl)cc2)cc1	4.3	2769	-0.9	0.3
Cc1ccc(S(=O)(=O)NCCN=C(CN2CCOCC2)NS(=O)(=O)c2ccc(C)cc2)cc1	0.1	8760	-1.1	0.6
Cn1c(=O)c2c(nc(NCCCO)n2Cc2cccc(Br)c2)n(C)c1=O	4.5	18885*	-0.7	?
Cc1ccc2c(c1)sc1nc(=O)n(-c3cccc(Cl)c3)c(=O)n12	0.8	22395*	-0.9	0.8
COc1ccc(C)cc1NC(=O)CSc1nnc(-c2ccco2)n1Cc1ccco1	-4.8	17132*	0.2	-1.8
CCN=C1S/C(=C\c2ccc(N3CCOCC3)cc2C)C(=O)N1CC	-0.3	2011	-2.0	0.6
